eLon inh: inhibitors of E. coli Lon protease, primary screen, biochemical, fluorescence polarization; P0A9M0; actives 0.42% (n = 360,000); purified E. coli Lon protease; inhibition, % at 7.94 µM; AID 602123, 2011; in the data active = inhibition above about 13%, passing the limit was not always enough
Bcl-xL primary: inhibitors of human Bcl-xL, primary screen, biochemical, fluorescence polarization, HTS | Bcl-2-like protein 1 (Homo sapiens), Q07817 | GST-Bcl-xL / FITC-Bim BH3 peptide fluorescence polarization | inhibition, % at 10.9 µM | actives 0.7% (n = 320,000) | AID 2129, 2009;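 active = inhibition above the mean of all tested compounds plus 3 SD, cutoff set per campaign, cut at about 30% in these data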;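 also: inhibitors lower millipolarization by displacing the labeled peptide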
EBV gp42 inh: Epstein-Barr virus gp42 inhibitors, primary screen, biochemical, uHTS, fluorescence polarization; Glycoprotein 42 (Epstein-Barr virus (strain AG876)), Q1HVG2; Fluorescence polarization binding assay, mP read-out; inhibition, % (tested at 21.74 µM); actives 0.42% (n = 220,000); in the data active = inhibition above about 50%
GLD-1 TGE inh: GLD-1/TGE RNA complex disruptors, primary screen, biochemical, fluorescence polarization; Female germline-specific tumor suppressor gld-1 (Caenorhabditis elegans), Q17339; purified GLD-1 + fluorescein TGE RNA; inhibition, % at 5.96 µM; actives 0.44% (n = 320,000);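 active = percent inhibition above a per-plate cutoff, the plate mean of test compounds plus 3 SD, cut at about 30% in these data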
MEX-5 binding: MEX-5 zinc finger RNA-binding disruptors – biochemical, C. elegans, fluorescence polarization, MLPCN library, primary screen | Zinc finger protein mex-5 (Caenorhabditis elegans), Q9XUB2 | MEX-5/FITC-TCR2 RNA binding; stronger effect = lower value | activity score (negative = inhibition of binding), % at 10 µM | actives 0.38% (n = 300,000) | AID 1832, 2009;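 active = inhibition past about -25% in most replicates, and total fluorescence under double the plate's negative control median, limit read from the data; inconclusive = replicates evenly split on the limit, or fluorescence at least double controls; inactive = too little inhibition in most replicates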
Target sequence (Q9XUB2 whole entry, looked up): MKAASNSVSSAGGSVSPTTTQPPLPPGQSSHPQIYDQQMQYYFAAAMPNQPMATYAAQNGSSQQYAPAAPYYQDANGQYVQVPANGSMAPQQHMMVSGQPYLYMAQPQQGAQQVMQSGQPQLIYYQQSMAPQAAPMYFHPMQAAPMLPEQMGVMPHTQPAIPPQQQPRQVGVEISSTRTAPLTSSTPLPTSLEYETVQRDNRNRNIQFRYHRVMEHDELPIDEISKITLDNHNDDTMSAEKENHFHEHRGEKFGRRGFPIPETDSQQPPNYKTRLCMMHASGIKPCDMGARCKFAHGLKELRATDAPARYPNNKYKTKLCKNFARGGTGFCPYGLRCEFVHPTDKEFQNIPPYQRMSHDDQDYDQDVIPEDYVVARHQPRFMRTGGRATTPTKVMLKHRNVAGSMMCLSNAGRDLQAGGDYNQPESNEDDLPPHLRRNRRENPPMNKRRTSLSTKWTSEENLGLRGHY
Hits are given with their value; - = inactive; ? = inconclusive; . = no result shown; + = active, no number. This is a sample that favours compounds with a hit; in the whole collection about 1.3% have one here.

SMILES	eLon inh	Bcl-xL primary	EBV gp42 inh	GLD-1 TGE inh	MEX-5 binding
COc1ccc(S(=O)(=O)NC(=O)C2(C)CCN2C(=O)C(C)(C)c2ccccc2)cc1 (configuration not stated)	-	.	.	.	.
COc1ccc(C(C)(O)c2nc(-c3cccc(F)c3)cs2)cc1 (configuration not stated)	-	.	.	.	.
O=C1/C(=C/C=C/c2ccccc2)Oc2c1ccc(O)c2CN1CCN(CCO)CC1	-	-	-	-	-
O=C(O)c1ccc(N2C(=O)/C(=C/c3ccc(-c4ccc([N+](=O)[O-])cc4)o3)C=C2c2ccccc2)cc1	-	-	82	-	-
Cc1nnc(Sc2cc(NCCCO)c([N+](=O)[O-])c3nonc23)s1	-	.	-	.	-
Cc1ccc(N=Cc2nc(-c3ccc(C)cc3)oc2O)cc1	-	.	-	.	-42.4
COC(=O)CC(NC(=O)c1cccs1)c1ccc(OC)c(OC)c1 (configuration not stated)	-	-	-	-	-
CC1CCCN(Cc2c(O)ccc3c(=O)c(-c4ccc(Cl)cc4)coc23)C1 (configuration not stated)	-	.	.	.	-
Cc1ccccc1Cn1ccc(NC(=O)c2cnn3c2NC(c2ccccc2)CC3C(F)(F)F)n1 (configuration not stated)	22.3	-	-	-	-
CCCCC1=CC2=C(c3ccco3)C(=O)C(C)(OC(=O)c3ccc(OC)cc3)C(=O)C2=CN1CCN1CCOCC1 (configuration not stated)	-	72	-	41	-38
CC(C)(C)OC(=O)NCCCC1=CC2=CC(=O)C(C)(OC(=O)C3CCCC3)C(=O)C2=CO1 (configuration not stated)	.	65	.	79	-
CC(C)NC(=O)c1ccc2c(c1)N(Cc1ccccc1)C(=O)C(C)(C)O2	-	.	.	.	-
COc1ccc(/C=C/C(=O)NC2CCN(Cc3ccccc3)CC2)cc1OC	-	-	.	-	-
Cc1cccc(NC(=O)C2NC(=O)CC2c2ccccc2)c1C (configuration not stated)	-	-	-	-	-
C=CCn1c(=N)n(CC(O)c2ccco2)c2ccccc21 (configuration not stated)	-	34	-	-	-
Cc1cc[n+](C2=C([O-])c3ccccc3C(=O)/C2=N\S(=O)(=O)c2cccs2)cc1C	-	-	-	-	-34
CC(C)=CCC/C(C)=C/CNC(=O)C[C@H]1C[C@H](C(=O)N2CCCCC2)[C@@]2(C)c3[nH]c4cc(CCC(=O)N(C)C)ccc4c3CCN2C1=O	-	.	.	.	.
Cc1cccn2c(=O)c3cc(C(=O)NCc4ccco4)c(=N)n(C4CCCCC4)c3nc12	-	-	.	-	-
Cc1ccc(NC(=O)CN2C(=O)S/C(=C/c3ccc(O)c([N+](=O)[O-])c3)C2=O)cc1C	-	.	64.7	.	.
COCCNC(=O)c1cccc2c(-c3ccnn3C)coc12	-	.	.	.	.
O=c1[nH]c(SCc2nc3c(cnn3-c3ccccc3)c(=O)[nH]2)nc2ccccc12	-	.	-	.	.
CCN1CCN(Cc2c(O)ccc3c2O/C(=C\c2ccc(C)cc2)C3=O)CC1	-	40	-	-	-29
CCOc1cc(C(c2c(C)[nH][nH]c2=O)c2c(C)[nH][nH]c2=O)cc([N+](=O)[O-])c1O	-	-	.	-	-68
CCOc1ncccc1C(=O)OCC(=O)N(CC(C)C)C1CCS(=O)(=O)C1 (configuration not stated)	-	91	-	-	-
CCCOC(=O)c1ccc(-c2ccc(C=O)o2)cc1	-	-	-	-	-
SMILES	eLon inh	Bcl-xL primary	EBV gp42 inh	GLD-1 TGE inh	MEX-5 binding
CCC(C)(C)NC(=O)C(c1cccn1C)N(C(=O)Cn1nnc2ccccc21)c1ccc(OC)cc1 (configuration not stated)	-	-	-	-	-29.1
Cc1nc2c(c(=O)n1CCC1=CCCCC1)c1nc3ccccc3nc1n2/N=C/c1ccco1	-	39.2	-	-	-
COc1ccc(NC(=O)C2Cc3ccccc3CN2C(=O)c2ccccc2)cn1 (configuration not stated)	-	80.9	64.2	55.4	-38.0
CC(C)CNC(=O)COC(=O)c1ccc2c(c1)C(=O)N(Cc1ccco1)C2=O	-	-	.	-	-
N#C/C(=C\C=C\c1ccccc1[N+](=O)[O-])C(=O)NC1CCCCC1	-	-	-	-	-
Cc1cccc(C)c1NC(=O)C1(C)CCC(=O)N1C1CC1 (configuration not stated)	-	.	.	.	.
COC(=O)/C=C1\C(=O)N(c2nc3ccccc3s2)C(=S)N1c1ccc(F)cc1	-	-	-	-	-29.8
